BAZ2B inh: qHTS Assay for Inhibitors of BAZ2B. AID 504333, 2011. actives 4.4% (n = 360,000). Potency, µM (titrated, usually from 114 µM), without a hit: at the highest dose activity change, negative = inhibition, most hits filed as inhibitors. Bromodomain adjacent to zinc finger domain protein 2B (Homo sapiens), Q9UIF8. AlphaScreen BAZ2B-H3K14Ac peptide displacement; further: on the % scale 0 is the no-effect control and ±100 the full control effect; nearly all actives have a fitted effect of over 60% in size
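AlphaScreen displacement of biotin-H3(5-23)K14Ac peptide (50 nM final) from BAZ2B (50 nM final) in PBS pH 7.4, 0.01% Tween-20; complex preformed 30 min RT, then compounds (top 110 uM) 30 min RT, beads 20 min dark.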
GLS inh: qHTS for Inhibitors of Glutaminase (GLS); Glutaminase kidney isoform, mitochondrial (Homo sapiens), O94925; GLS enzymatic activity, qHTS titration; Potency, µM (highest dose often 45.5 µM), for inactives: at the highest dose activity change, negative = inhibition, most hits filed as inhibitors; actives 0.21% (n = 410,000); AID 624170, 2012; further: on the % scale 0 is the no-effect control and ±100 the full control effect
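hKGA; 45 mM KH2PO4 pH 8.2 + 0.02% Tween-20; cpd via pin tool; 1 mM Gln soln; GluOx/HRP/Amplex Red; RT 30 min; fluor. t0 & final.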
JMJD2A Tudor inh: qHTS Assay for Inhibitors of JMJD2A-Tudor Domain; Lysine-specific demethylase 4A (Homo sapiens), O75164; AlphaScreen JMJD2A-Tudor / H3K4me3 peptide binding; Potency, µM (titrated, usually from 114 µM), inactives show at the top dose activity change, negative = inhibition, actives largely listed as inhibitors; actives 4.4% (n = 390,000); further: on the % scale 0 is the no-effect control and ±100 the full control effect; nearly all actives have a fitted effect of over 50% in size
HP1b binding inh: HTS for Inhibitors of HP1-beta Chromodomain Interactions with Methylated Histone Tails; Potency, µM (titrated, usually from 114 µM), inactives show at the top dose activity change, negative = inhibition, hits mostly inhibitors; Chromobox protein homolog 1 (Homo sapiens), P83916; AlphaScreen HP1-beta / biotin-H3K9me3 peptide binding; actives 0.56% (n = 390,000); further: nearly all actives have a fitted effect of over 70% in size
Target sequence (P83916 whole entry, looked up): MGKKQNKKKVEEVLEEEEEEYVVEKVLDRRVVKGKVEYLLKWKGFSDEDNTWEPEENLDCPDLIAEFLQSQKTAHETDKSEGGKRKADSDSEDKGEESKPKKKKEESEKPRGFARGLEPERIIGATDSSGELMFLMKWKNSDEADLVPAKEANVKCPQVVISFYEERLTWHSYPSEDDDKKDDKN
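HP1-beta protein (50 nM final) preincubated 30 min at room temperature with biotinylated H3(1-18)K9me3 peptide (50 nM) in PBS pH 7.4, 0.01% Tween-20, then compound added for 30 min. AlphaScreen streptavidin donor/nickel chelate acceptor beads (10 ug/mL final), 30 min dark, luminescence read.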
G9a inh: qHTS Assay for Inhibitors of Histone Lysine Methyltransferase G9a; Histone-lysine N-methyltransferase EHMT2 (Homo sapiens), Q96KQ7; G9a H3K9 monomethylation, AlphaScreen, 2 h; Potency, µM (doses to about 102 µM), for the others: at the top dose activity, negative = inhibition, actives largely listed as inhibitors; actives 8.8% (n = 350,000); AID 504332, 2011; further: on the % scale 0 is the no-effect control and ±100 the full control effect; nearly all actives have a fitted effect of over 75% in size
Target sequence (Q96KQ7 913-1193 limits assumed): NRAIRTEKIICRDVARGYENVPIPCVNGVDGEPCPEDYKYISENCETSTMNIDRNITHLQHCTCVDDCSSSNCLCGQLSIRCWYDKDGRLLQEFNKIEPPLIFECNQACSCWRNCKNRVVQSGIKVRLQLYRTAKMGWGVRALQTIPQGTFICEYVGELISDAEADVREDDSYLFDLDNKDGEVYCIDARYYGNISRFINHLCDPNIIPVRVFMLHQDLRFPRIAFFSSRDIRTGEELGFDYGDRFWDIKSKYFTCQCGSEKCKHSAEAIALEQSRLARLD
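Methyltransferase reactions run at room temperature for 2 h (20 nM enzyme, 500 nM biotin-H3K9 peptide, 20 uM SAM) after a 15 min compound preincubation; product detected by AlphaScreen beads and anti-H3K9me1 antibody.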
* hit, by the source's call; u = inconclusive; x = no result given; [ ] = dose if it differs, or a comment. The list is not random: actives were taken first. Their share in the collection is about 10%. The call rests on the fitted dose curve; in most records, active means well fitted curve in the direction sought with a large enough effect; inconclusive means small, poorly fitted or top-dose-only effect, or another doubt; inactive means no such curve, though single readings can be large; an effect the other way counts as inactive or inconclusive. Potency means the concentration at half of the fitted maximal effect.

SMILES	BAZ2B inh	GLS inh	JMJD2A Tudor inh	HP1b binding inh	G9a inh
O=C(Nc1ccc(S(=O)(=O)N2CCOCC2)cc1)c1c(F)cccc1F	-34%	-1%	-1%	8%	35µM*
Cc1c(C(=O)Nc2cccc(F)c2)oc2c1-c1nn(Cc3c(F)cccc3Cl)cc1CC2	33%	-6%	-18%	65%	18%[59 µM]
CCOC(=O)C1CCN(C(=O)c2cc(COc3ccc(OC)c4ccccc34)on2)CC1	u	16%	-16%	-18%	45µM*
COc1ccc(CN2C(=O)c3ccccc3C2c2nnnn2-c2c(C)cccc2C)cc1OC (centres undefined)	x	2%	x	x	x
CNC(=O)c1ccc(Nc2nc(-c3ccccc3)nc3ccccc23)cc1	3%	33%	-13%	8%	50µM*
COc1ccccc1OCCNC1CCCC1	u	-7%	3.5µM*	-17%	40µM*
Cc1ccc(NC(=O)CN2C(=O)NC3(CCCc4ccccc43)C2=O)cc1S(=O)(=O)N1CCOCC1 (centres undefined)	-27%	-10%	-2%[11.4 µM]	36%	u
COc1cccc(/C=N/NC(=O)C(=O)NCc2ccco2)c1O	3%	7%	u	27%	2%
COC(=O)c1cc(NC(=O)c2cccnc2)cc(C(=O)OC)c1	-15%	-2%	-8%	40%	-1%
CC1CC1C(=O)OCC(=O)NCc1ccc(Cl)cc1 (centres undefined)	-6%	3%	16%	21%	8%[59 µM]
COc1ccc([C@H]2N[C@]3(CCCN(Cc4ccc(Cl)cc4)C3=O)[C@H]3C(=O)N(Cc4ccccc4)C(=O)[C@@H]23)cc1	x	2%	x	x	x
O=C(O)c1ccc(Nc2nc(-c3ccccc3)nc3ccccc23)cc1	5%	58%	40µM*	31%	u
CCOC(=O)COc1nc(-c2ccco2)cc(-c2ccco2)c1C#N	-22%	-16%	36%	22%	-30%[59 µM]
O=C1c2cccnc2C(Nc2ccc(F)c(Cl)c2)N1Cc1cccs1 (centres undefined)	u	4%	-10%	17%	50µM*
Cc1cc2c(c(=O)n1CCCn1ccnc1)C(c1ccco1)C(C#N)=C(N)O2 (centres undefined)	-7%	8%	-25%	58%	u
O=C(NCc1cccnc1)c1cc(C2CCCCN2C(=O)CCCc2ccccc2)on1 (centres undefined)	x	15%	x	x	x
CCC(CC)c1nnc(NC(=O)c2cc(-c3ccccc3)nc3ccccc23)s1	10%	-3%	-9%	37%	45µM*
COc1ccc(CN2CCCC(C(=O)N(C)Cc3ccccc3)C2)cc1OC (centres undefined)	u	9%	0.89µM*	u	10µM*
OC(Cn1cnnc1)c1ccccc1 (centres undefined)	25µM*	10%	6.3µM*	22µM*	35µM*
Clc1ccc(CNc2cc(-c3ccccc3)nc3nncn23)cc1	-13%	-13%	-29%	9%	-35%[59 µM]
CCOC(=O)c1csc(N)c1-c1ccc([N+](=O)[O-])cc1	u	1%	u	-28%	11µM*
COc1cc(C2C=C(C(=O)O)Nc3ncnn32)ccc1O (centres undefined)	-32%	23%	79µM*	27%	13µM*
S=P(c1ccc(N2CCOCC2)cc1N1CCOCC1)(N1CCOCC1)N1CCOCC1	-30%	-15%	-32%	u	10µM*
CCn1c(O)c(C2=c3ccccc3=NC2=O)c2cc(Br)ccc21	-35%	-5%	-19%	7%	u
Cc1nc2cc(NC(=O)NCc3ccco3)ccc2n1C	-7%	5%	-21%	15%	-25%[59 µM]
SMILES	BAZ2B inh	GLS inh	JMJD2A Tudor inh	HP1b binding inh	G9a inh
O=C(Cn1c(=O)n(Cc2nc(-c3ccccc3)no2)c(=O)c2cc3c(cc21)OCO3)Nc1ccc(Cl)cc1	-22%	-9%	-1%	30%	-21%[59 µM]
CCOC(=O)c1c(CN2CCN(C)CC2)n(C)c2cc(Br)c(OC)cc12	-6%	-1%	-26%	7%	2%[59 µM]
CCOC(=O)c1cnc2c(C)cccc2c1Nc1ccc(N2CCOCC2)cc1	14µM*	x	x	x	28µM*
CCC(CC)CN1CCC(CN2C(=S)NC[C@@H]2CC(C)C)CC1	x	6%	-19%	37%	x
N#C/C(=C/c1ccc(O)c(O)c1)C(=O)NCc1ccc(Cl)cc1	35µM*	56%	13µM*	28µM*	11µM*
Cc1oc(-c2ccc(C(=O)N(C)Cc3ccccc3)cc2)nc1CN1CCc2ccccc21	25µM*	3%	28µM*	-22%[57 µM]	u
Cc1nnc(NC(=O)c2ccccc2)s1	-2%	0%	-19%	31%	-5%[59 µM]
Oc1ccccc1-c1nnc(COc2ccc(Cl)cc2Cl)o1	4%	25%	40µM*	7%	u
COc1cccc(/C=N/NC(=O)CNC(=O)C(c2ccccc2)c2ccccc2)c1O	-1%	1%	-22%	33%	26%
COc1ccc(-c2cn3nc(N4CCCC(C(=O)NCc5ccc(Cl)cc5)C4)sc3n2)cc1 (centres undefined)	0%	-1%	-20%	15%	-36%[59 µM]
CC(C)(C)N/N=C/c1cc(Cl)cc([N+](=O)[O-])c1O	u	17%	u	-33%	-1%[59 µM]
CCOC(=O)C1Nc2ccc(OC(F)(F)F)cc2C2C=CCC12 (centres undefined)	x	6%	25µM*	u	x
CCC(c1nnnn1Cc1ccccc1)N1CCN(c2ccc(OC)cc2)CC1 (centres undefined)	u	20%	u	-4%	13µM*
COc1ccc2c(c1)c(=O)oc1c(C)c(OCc3cc(C(=O)O)oc3C)ccc12	u	u	28µM*	u	u
O=[N+]([O-])c1cc(Cl)cc(/C=N/Nc2nc3ccccc3s2)c1O	6.3µM*	0%	-25%[11.4 µM]	u	x
CCc1ccccc1NC(=O)CN(c1cc(C(F)(F)F)ccc1Cl)S(=O)(=O)c1ccccc1	-3%	4%	-9%	u	-39%[59 µM]
CCN(c1ccc(NC(=O)c2ccc(Cl)nc2)cc1)C(C)C	u	0%	-15%	29%	22µM*
O=C(CSCc1cccc(F)c1)NCc1ccccc1	-2%	3%	-2%	20%	30%
O=C(NCc1cccnc1)c1ccc(Cl)c(S(=O)(=O)N2CCCCCC2)c1	-9%	43%	25µM*	5%	-1%
CCCCNC(=O)C1(C)CCCCN1Cc1ccc2ccccc2c1 (centres undefined)	x	-24%	x	x	x
